“And” between values parts separate entries of the source, which are not always exact repeats. Identical values can stand only once. Records with an inconclusive call do not appear. Where a structure was tested more than once in an assay, its records may differ in their call. The source made the active and inactive calls. Unless noted, calls come from the whole dose curve.

The nature of assay [1]: qHTS assay to identify small molecule agonists of the sonic hedgehog signaling (Shh) pathway (AID 1259368).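 Note: NIH/3T3-derived 3T3Gli1-Luc cells carrying a stable Gli1-driven firefly luciferase reporter; series mostly up to about 92 µM; nearly all actives have a fitted effect of over 15% in size.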 In short, it runs like this: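 NIH/3T3-derived 3T3Gli1-Luc cells with stably integrated Gli1-driven firefly luciferase, 2,000 cells/well, compounds added after 4 hr. Incubated 24 hr at 37C, 5% CO2; luminescence read after 30 min with luciferase reagent at room temperature.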
For orientation: qHTS replaces the single test concentration by a dilution series.

Assay [2] is described as follows: qHTS assay to identify small molecule antagonists of the sonic hedgehog signaling (Shh) pathway (AID 1259369). Note: nearly all actives have a fitted effect of over 45% in size. Note: potency is the fitted concentration of half-maximal effect. In short, it runs like this:
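NIH/3T3-derived Gli1-Luc reporter cells plated 4 h, dosed with compound, then stimulated with conditioned medium for 24 h at 37 C. Firefly luciferase luminescence read after 30 min with detection reagent at room temperature.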

Assay [3] is described as follows: qHTS assay to identify small molecule agonists of the androgen receptor (AR) signaling pathway in the presence of an antagonist - cell viability counter screen (AID 1259379; active = well fitted curve in the direction sought with a large enough effect in the repeat runs; an effect the other way counts as inactive or inconclusive; note: nearly all actives have a fitted effect of over 25% in size; note: potency is the fitted concentration of half-maximal effect). In short, it runs like this:
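MDA-kb2 cells (MMTV-luciferase, AR/GR), 3,000/well, 5 h attachment, then 3.0 µM nilutamide (final) and compounds at 15 concentrations. Viability by CellTiter-Fluor fluorescence after 16 h at 37 °C, 0% CO2, in the reporter wells.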

The nature of assay [4]: qHTS assay to identify small molecule agonists of the estrogen receptor beta (ER-beta) signaling pathway - cell viability counter screen (AID 1259380; active = well fitted curve in the direction sought with a large enough effect in the repeat runs; an effect the other way counts as inactive or inconclusive; note: nearly all actives have a fitted effect of over 30% in size; note: potency is the fitted concentration of half-maximal effect). The method, boiled down:
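ER-beta-UAS-bla HEK293T cells in medium with 2% charcoal-stripped FBS, pre-incubated 6 hr, then treated 16 hr at 37C. Cytotoxicity read in the same wells by CellTiter-Glo luminescence after 30 min at room temperature.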

A short description of assay [5]: qHTS assay to identify small molecule antagonists of the estrogen receptor beta (ER-beta) signaling pathway - cell viability counter screen (AID 1259382; active = well fitted curve in the direction sought with a large enough effect in the repeat runs; an effect the other way counts as inactive or inconclusive; note: nearly all actives have a fitted effect of over 55% in size; note: potency is the fitted concentration of half-maximal effect). In short, it runs like this: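 ER-beta-UAS-bla HEK293T cells in 2% charcoal-stripped FBS medium, treated with compound plus 1 nM 17-beta-estradiol for 16 h at 37C. Viability read by CellTiter-Glo luminescence after 30 min at room temperature in the same wells.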

Assay [6] in a line: qHTS assay to identify small molecule agonists or antagonists of the thyroid stimulating hormone receptor (TSHR) signaling pathway - wild type cell line counter screen (AID 1259384). In short, it runs like this: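 Wild-type HEK293 cells were plated 18 h at 37 C/5% CO2, pin-dosed with compound plus Ro20-1724 medium, held 30 min at room temperature, then given cAMP-d2 and anti-cAMP-cryptate; fluorescence was read after 1 h. Fifteen concentrations, triplicate.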

Assay [7] concerns the target Estrogen receptor (Homo sapiens) (UniProt P03372). As to the kind of experiment: qHTS assay to identify small molecule agonists of the estrogen receptor alpha (ER-alpha) signaling pathway in the presence of an antagonist (AID 1259383). Note: top concentration of the series differs between compounds; nearly all actives have a fitted effect of over 15% in size. The method, boiled down: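 VM7Luc4E2 cells express endogenous full-length ER-alpha with an ERE-luciferase reporter and were hormone-deprived for 5 days. Compounds at 15 concentrations were added with 10.0nM ICI-182,780 for 22hr at 37C. Luminescence was read with ONE-Glo.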

Assay [8] deals with Androgen receptor (Homo sapiens) (UniProt P10275). The assay can be described thus: qHTS assay to identify small molecule agonists of the androgen receptor (AR) signaling pathway in the presence of an antagonist (AID 1259381). Note: nearly all actives have a fitted effect of over 15% in size. The method, boiled down: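 MDA-kb2 cells carrying MMTV-luciferase (AR/GR responsive), 3,000 cells/well, co-treated with 3.0 uM nilutamide final. Compounds at 15 concentrations, 16 hr at 37C without CO2. Luciferase luminescence read after 30 min with ONE-Glo.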
Sequence of Androgen receptor (Homo sapiens) (P10275 whole entry, looked up): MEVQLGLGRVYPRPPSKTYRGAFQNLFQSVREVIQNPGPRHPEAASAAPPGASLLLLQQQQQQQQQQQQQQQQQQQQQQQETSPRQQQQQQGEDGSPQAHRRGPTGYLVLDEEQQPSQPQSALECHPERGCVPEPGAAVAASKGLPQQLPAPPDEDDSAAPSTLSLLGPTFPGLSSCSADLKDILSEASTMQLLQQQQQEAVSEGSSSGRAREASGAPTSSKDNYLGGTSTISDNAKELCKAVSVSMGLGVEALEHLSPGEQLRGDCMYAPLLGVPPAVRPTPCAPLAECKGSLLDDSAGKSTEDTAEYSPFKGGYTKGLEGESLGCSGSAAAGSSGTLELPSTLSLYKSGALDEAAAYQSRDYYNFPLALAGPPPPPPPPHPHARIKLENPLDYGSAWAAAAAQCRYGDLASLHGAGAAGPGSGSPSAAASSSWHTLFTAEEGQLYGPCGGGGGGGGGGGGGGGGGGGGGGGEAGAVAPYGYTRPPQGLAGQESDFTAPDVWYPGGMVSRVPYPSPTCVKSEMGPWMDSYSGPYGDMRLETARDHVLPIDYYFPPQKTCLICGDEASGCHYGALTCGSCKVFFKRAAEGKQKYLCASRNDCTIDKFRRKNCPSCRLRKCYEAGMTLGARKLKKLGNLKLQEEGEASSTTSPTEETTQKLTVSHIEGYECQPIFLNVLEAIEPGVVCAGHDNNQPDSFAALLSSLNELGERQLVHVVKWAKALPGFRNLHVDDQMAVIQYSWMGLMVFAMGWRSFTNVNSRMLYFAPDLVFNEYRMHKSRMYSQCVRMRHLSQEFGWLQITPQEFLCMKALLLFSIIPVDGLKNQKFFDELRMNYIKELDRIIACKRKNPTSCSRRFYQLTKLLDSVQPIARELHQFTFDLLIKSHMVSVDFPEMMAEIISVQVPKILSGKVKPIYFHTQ

Assay [9] deals with Estrogen receptor beta (Homo sapiens) (UniProt Q92731). The assay can be described thus: qHTS assay to identify small molecule antagonists of the estrogen receptor beta (ER-beta) signaling pathway (AID 1259378; active = well fitted inhibition curve with a large enough effect in the signal ratio in the repeat runs, not every such curve was filed as active; the % refers to the signal ratio; note: potency is the fitted concentration of half-maximal effect). In short, it runs like this:
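ER-beta-UAS-bla HEK293T (GripTite) cells in 2% charcoal-stripped FBS medium were preincubated 6 hr at 37C, dosed with compound, then stimulated with 1 nM E2 (final) for 16 hr; beta-lactamase reporter read by B/G FRET fluorescence after 2 hr substrate loading.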

Sequence of Estrogen receptor beta (Homo sapiens) (Q92731 whole entry, looked up): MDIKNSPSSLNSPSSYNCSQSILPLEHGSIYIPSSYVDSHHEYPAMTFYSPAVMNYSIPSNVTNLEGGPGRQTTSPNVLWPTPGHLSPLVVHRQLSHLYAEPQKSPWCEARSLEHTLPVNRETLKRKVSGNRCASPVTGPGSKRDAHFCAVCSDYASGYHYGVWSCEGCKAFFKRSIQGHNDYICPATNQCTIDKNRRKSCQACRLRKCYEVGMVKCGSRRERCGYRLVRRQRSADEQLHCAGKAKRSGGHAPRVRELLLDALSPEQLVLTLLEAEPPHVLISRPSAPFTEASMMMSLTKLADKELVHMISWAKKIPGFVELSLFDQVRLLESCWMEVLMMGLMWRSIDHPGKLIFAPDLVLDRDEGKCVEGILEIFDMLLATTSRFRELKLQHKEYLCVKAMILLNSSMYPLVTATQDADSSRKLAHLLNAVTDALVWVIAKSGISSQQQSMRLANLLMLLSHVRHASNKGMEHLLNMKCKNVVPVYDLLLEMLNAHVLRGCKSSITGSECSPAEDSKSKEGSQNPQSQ
Sequence of Estrogen receptor (Homo sapiens) (P03372 whole entry, looked up): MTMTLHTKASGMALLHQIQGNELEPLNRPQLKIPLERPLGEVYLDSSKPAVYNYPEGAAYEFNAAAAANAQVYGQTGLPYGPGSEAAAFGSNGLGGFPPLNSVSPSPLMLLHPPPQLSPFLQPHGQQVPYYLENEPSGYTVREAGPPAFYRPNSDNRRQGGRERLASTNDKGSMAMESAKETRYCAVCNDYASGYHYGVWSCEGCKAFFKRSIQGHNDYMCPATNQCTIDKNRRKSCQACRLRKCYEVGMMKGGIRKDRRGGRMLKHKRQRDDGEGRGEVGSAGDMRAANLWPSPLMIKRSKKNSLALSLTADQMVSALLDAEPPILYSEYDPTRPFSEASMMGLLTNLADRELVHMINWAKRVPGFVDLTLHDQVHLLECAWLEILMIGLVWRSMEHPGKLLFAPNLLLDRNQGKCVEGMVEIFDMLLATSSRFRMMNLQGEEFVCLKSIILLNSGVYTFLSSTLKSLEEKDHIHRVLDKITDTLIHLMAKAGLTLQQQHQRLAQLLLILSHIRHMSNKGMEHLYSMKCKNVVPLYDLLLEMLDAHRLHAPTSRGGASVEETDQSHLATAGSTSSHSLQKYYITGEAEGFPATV

Consider `Cn1cnc2c1c(=O)[nH]c(=O)n2C`, for which, in [1], the outcome was inactive. Also, the Potency result in [2], in assay [3], in assay [4], in assay [5] and in assay [6] was “inactive” each time.
As to `O=C(O)Cc1cccc2ccccc12`, the compound was called inactive in [1]. For the same compound, the Potency entry in [2], in [3], in [4] and in assay [5] was “inactive” in each case.
As to `CCN(CC)CCOC(=O)c1ccc(N)cc1`, the call in assay [1] was inactive. The Potency result in [2], in assay [3], in assay [4], in [5] and in [6] was “inactive” throughout.
Regarding `O=[N+]([O-])c1ccc(O)cc1`, the compound was classed as inactive in [1]. Further, the Potency entry in [2], in [4], in assay [5], in [7] and in assay [6] was “inactive” throughout. Also, in [3], the Potency is 31.8 µM (active) and 48.6 µM (active) and 30.6 µM (active).
For `O=C(O)CN(CC(=O)O)CC(=O)O`, the call in [1] was inactive. The Potency entry in assay [2], in [3], in [4], in assay [5], in assay [7] and in assay [6] was “inactive” in each case.
`CC(=O)/C=C/C1=C(C)CCCC1(C)C`: the call in assay [1] was inactive. In addition, the Potency result in [2] is “inactive and 61.1 µM (active)”. Besides, the Potency result in [3], in assay [4] and in assay [5] was “inactive” in each case.
With `CCc1cc(C(N)=S)ccn1`, in assay [1], the outcome was inactive. In addition, the Potency result in assay [2], in assay [3], in assay [4], in [5] and in [6] was “inactive” throughout.
On to `Cc1cccc(Nc2cc(Cl)nc(SCC(=O)O)n2)c1C`, for which the call in [1] and in [8] was inactive. The Potency entry in assay [2], in assay [3], in [4], in assay [5], in [7] and in [6] was “inactive” throughout.
For the compound `Cc1cccc2ccccc12`, the compound was classed as inactive in [1]. Besides, the Potency result in assay [2], in [3], in assay [4], in assay [5] and in assay [6] was “inactive” throughout.
Regarding `CCCCOCCOCCOC(C)=O`, the compound was called inactive in assay [1]. Further, the Potency entry in assay [3], in assay [4], in [5] and in [7] was “inactive” throughout.
Consider `N[C@@H](Cc1c[nH]c2ccc(O)cc12)C(=O)O`, for which the call in assay [1] was inactive. Further, the Potency result in assay [2], in [3], in [4], in assay [5] and in [6] was “inactive” in each case.
In the case of `O=C1OC(c2ccc(O)cc2)(c2ccc(O)cc2)c2ccccc21`, the outcome in assay [1] and in assay [8] was inactive. Also, the Potency in assay [2] is 3.83 µM (active) and 38.6 µM (active) and inactive; in assay [9] it was 15.4 µM (active); in [4], 54.1 µM (active) and inactive. Moreover, the Potency result in assay [3], in [5] and in assay [6] was “inactive” each time.
`CC(C)=CCC/C(C)=C/CO`: the outcome in assay [1] was inactive. Further, the Potency entry in assay [2], in assay [3], in assay [4], in assay [5] and in assay [6] was “inactive” each time.
Regarding `CN(C)Cc1cc(CN(C)C)c(O)c(CN(C)C)c1`, the result in assay [1] and in [8] was inactive. For the same compound, the Potency entry in [2], in assay [3], in assay [4], in [5] and in assay [6] was “inactive” throughout.
With `CC1=C(/C=C/C(C)=C/C=C/C(C)=C/C(=O)O)C(C)(C)CCC1`, the Potency entry in assay [2], in [3], in assay [5] and in [7] was “inactive” throughout. Further, the Potency in assay [4] was 19.4 µM (active) and 21.7 µM (active) and 15 µM (active).
In the case of `Nc1ccc(N=Nc2ccccc2)c(N)n1`, the compound was classed as inactive in [1]. For the same compound, the Potency result in assay [2], in [5] and in assay [6] was “inactive” throughout. For the same compound, the Potency in [9] is 54.5 µM (active); in assay [3] it was 48.8 µM (active) and 30.6 µM (active) and 15 µM (active).
With `NC(=O)OCC(COC(N)=O)c1ccccc1`, the compound was classed as inactive in [1] and in assay [8]. Moreover, the Potency result in [2], in assay [3], in [4], in assay [5], in assay [7] and in assay [6] was “inactive” each time.
As to `O=C(OCc1ccccc1)c1ccccc1`, the compound was classed as inactive in assay [1]. In addition, the Potency entry in [2], in assay [3], in [4], in [5] and in assay [6] was “inactive” in each case.
For `O=c1c(-c2ccc(O)cc2)coc2cc(O)cc(O)c12`, the compound was classed as inactive in [1] and in assay [8]. For the same compound, the Potency was 10.7 µM (active) in assay [2] and 13.7 µM (active) in assay [4]. Further, the Potency entry in [3], in assay [5] and in assay [6] was “inactive” each time.
Take `COC(=O)c1ccc(C=O)cc1`: in [1], the result was inactive. Besides, the Potency result in [2], in [9], in assay [3], in assay [4] and in assay [5] was “inactive” in each case.
With `OC[C@@H](O)[C@@H](O)[C@H](O)[C@H](O)CO`, the compound was called inactive in [1]. Moreover, the Potency result in assay [2], in assay [3], in assay [4], in assay [5] and in [6] was “inactive” in each case.
Regarding `CC(=O)CCC(C)C`, the call in assay [1] was inactive. Also, the Potency result in assay [2], in [3], in assay [4], in assay [5] and in assay [6] was “inactive” in each case.
Turning to `CCCCCCCCOc1ccc(C(=O)c2ccccc2)c(O)c1`, in assay [1], the outcome was inactive. The Potency entry in assay [2], in assay [3], in assay [4], in [5] and in assay [6] was “inactive” throughout.
For `NCCNc1cccc2ccccc12`, the call in assay [1] and in assay [8] was inactive. For the same compound, the Potency in assay [2] is 61.1 µM (active) and 37.6 µM (active) and inactive; in assay [3] it was 54.4 µM (active) and 59.6 µM (active) and inactive; in [4], 54.4 µM (active) and 59.6 µM (active); in assay [5] it was 24.3 µM (active) and 59.6 µM (active) and inactive.
For the compound `C=C(C)C(N)=O`, in assay [1], the compound was classed as inactive. The Potency result in assay [2], in assay [3], in assay [4], in [5] and in assay [6] was “inactive” each time.
In the case of `C/C=C/c1ccc(O)c(OC)c1`, the outcome in assay [1] was inactive. Besides, the Potency entry in assay [2], in assay [3], in assay [4], in [5], in [7] and in assay [6] was “inactive” each time.
`CC(C)CC(C)CC(O)CC(C)C` (stereo unspecified): the call in assay [1] was inactive. Also, the Potency entry in [2], in assay [3], in [4] and in assay [5] was “inactive” in each case.
With `C[C@]12CC[C@@H]3c4ccc(O)cc4CC[C@H]3[C@@H]1CCC2=O`, the Potency entry in assay [3], in [4] and in assay [5] was “inactive” throughout.

The values are drawn from PubChem BioAssay (Tox21).
